Laboratory results as given in PubChem BioAssay.
Activity calls are given as the source filed them.

How the values were obtained:
[1] = tested on: Plasmodium falciparum Sir2 (PF13_0152, Sir2A); assay: Plasmodium falciparum Sir2A binding compounds – biochemical, small-molecule microarray, 635 nm fluorescence, primary screen (AID 1098); conditions: fluorescence 635 nm, higher = more signal;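 further: score merges spot fluorescence intensity with its signal-to-noise ratio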
[2] = probe aDKK1 binding to arrayed compounds – biochemical, biotinylated probe, 635/667 nm fluorescence, primary screen (AID 1099); conditions: small-molecule microarray, higher = more signal;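 further: score merges 667nm spot fluorescence with signal to noise across triplicate slides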
[3] = probe aCHRDL2 binding to arrayed compounds – biochemical, biotinylated probe, 635/667 nm fluorescence, primary screen (AID 1100); conditions: small-molecule microarray, higher = more signal
[4] = change in splice reporter luminescence, either direction, cell-based, HEK293, spliceosome inhibition project, primary screen (AID 1101); conditions: HEK293 splicing luciferase reporter, 24 h, higher = more signal, called active from +8 up or from −8 down;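 further: HEK293 cells carrying a splicing-competent luciferase reporter gene; test concentration not given here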
[5] = biological target: Fibroblast growth factor 10 (Homo sapiens) (UniProt O15520); assay: compounds binding fibroblast growth factor 10 – biochemical, small-molecule microarray, 635 nm fluorescence, primary screen (AID 1102); conditions: FGF10 binding, fluorescence 635 nm, higher = more signal
[6] = tested on: glycogen synthase kinase-3 (GSK3A per assay name; protocol says GSK3B); assay: compounds binding glycogen synthase kinase-3 – biochemical, small-molecule microarray, 635 nm fluorescence, GSK3A, primary screen (AID 1103); conditions: fluorescence 635 nm, higher = more signal; further: the record names both GSK3A and GSK3B
[7] = biological target: Epidermal growth factor receptor (Homo sapiens) (UniProt P00533); assay: compounds binding epidermal growth factor receptor – biochemical, small-molecule microarray, 635 nm fluorescence, primary screen (AID 1104); conditions: EGFR binding, higher = more signal;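 further: score merges 667 nm emission intensity with spot signal to noise over triplicate slides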
[8] = biological target: Follistatin-related protein 3 (Homo sapiens) (UniProt O95633); assay: compounds binding follistatin-related protein 3 – biochemical, small-molecule microarray, 635 nm fluorescence, primary screen (AID 1105); conditions: FSTL3 binding, higher = more signal;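 further: score merges emission near 667 nm and signal to noise per printed spot across three slides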
[9] = biological target: Dickkopf-related protein 1 (Homo sapiens) (UniProt O94907); assay: small molecules binding DKK1 protein – biochemical, small-molecule microarray, 635 nm fluorescence scan, primary screen (AID 1106); conditions: higher = more signal;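 further: score merges emission near 667 nm with signal to noise over three replicate slides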
[10] = tested on: Inhibin beta A chain (activin A); assay: small molecules binding activin A – biochemical, small-molecule microarray, 635 nm fluorescence scan, primary screen (AID 1107); conditions: INHBA, higher = more signal;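 further: mouse activin A protein probed at 4.33 µg/mL on printed slides; score merges bound-protein fluorescence near 667 nm with spot signal-to-noise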
[11] = tested on: Human papillomavirus type 1a protein E7 (residues 44-93); assay: small molecules binding HPV E7 44-93 – biochemical, small-molecule microarray, residues 44-93, 635 nm fluorescence, primary screen (AID 1108); conditions: fluorescence 635 nm, higher = more signal;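 further: E7 fragment applied at 1 µg/mL in TBST for 1 h at 4 C; score combines spot fluorescence with its signal to noise ratio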
[12] = hepatitis C replication reporter changes, two-sided – Huh7 cells, luciferase reporter, HCV replication inhibitor project, primary screen (AID 1109); conditions: Huh7 HCV replicon luciferase reporter, 48 h; higher = more signal;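 further: huh7 hepatoma cells harbouring a luciferase neomycin HCV replicon reporter; luciferase luminescence as measure of HCV replicon replication; test concentration not given here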
[13] = biological target: Left-right determination factor 2 (Homo sapiens) (UniProt O00292); assay: small molecules binding LEFTY2 protein – biochemical, small-molecule microarray, 635 nm fluorescence scan, primary screen (AID 1110); conditions: higher = more signal
[14] = biological target: Calmodulin-1 (Homo sapiens) (UniProt P0DP23); assay: small molecules binding calmodulin-1 with EGTA – biochemical, small-molecule microarray, Cy5-labelled CALM1, profiling panel (AID 1111); conditions: Cy5-CALM1 binding fluorescence, higher = more signal;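 further: labelled calmodulin applied in Tris saline Tween buffer holding calcium plus EGTA and DTT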
[15] = biological target: Calmodulin-1 (Homo sapiens) (UniProt P0DP23); assay: small molecules binding Ca-loaded calmodulin-1 – biochemical, small-molecule microarray, Cy5-labelled CALM1, plus calcium, artefact control for SMM control-protein annotation, profiling panel (AID 1112); conditions: Cy5-CALM1 binding fluorescence, higher = more signal;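 further: score merges spot fluorescence with signal to noise from triplicate slides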
[16] = probe aWnt5a binding to arrayed compounds – biochemical, biotinylated probe, 635/667 nm fluorescence, primary screen (AID 1113); conditions: small-molecule microarray, higher = more signal;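 further: score merges 667 nm fluorescence intensity with signal-to-noise per printed feature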
[17] = probe aShh binding to arrayed compounds – biochemical, biotinylated probe, 635/667 nm fluorescence, primary screen (AID 1114); conditions: small-molecule microarray, higher = more signal;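 further: probe is biotin-labelled aShh protein from a stem cell growth factor screen; measures binding of labelled protein to compounds printed on the slide; score merges feature fluorescence at 667 nm with signal-to-noise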
[18] = probe aNog binding to arrayed compounds – biochemical, biotinylated probe, 635/667 nm fluorescence, primary screen (AID 1115); conditions: small-molecule microarray, higher = more signal;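 further: probe is biotinylated aNog protein used at 0.15 µg/mL for 1 h at 4 C; z-score combines 667 nm fluorescence of each spot with its signal to noise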
[19] = biological target: Torsin-1A-interacting protein 1 (Homo sapiens) (UniProt Q5JTV8); assay: compound microarray binding of lysate hLAP1 – cell lysate, small-molecule microarray, COS7 lysate, 635/667 nm fluorescence, primary screen (AID 1116); conditions: 635 nm fluorescence, higher = more signal
[20] = biological target: Alpha-bungarotoxin (Bungarus multicinctus) (UniProt P60615); assay: compounds binding labelled alpha-BTX control protein – biochemical, small-molecule microarray, Alexa647 label, 635/667 nm fluorescence, artefact control for SMM control protein annotation, profiling panel (AID 1117); conditions: alpha-BTX-A647 binding fluorescence, higher = more signal
Sequence of Alpha-bungarotoxin (Bungarus multicinctus) (P60615 whole entry, looked up): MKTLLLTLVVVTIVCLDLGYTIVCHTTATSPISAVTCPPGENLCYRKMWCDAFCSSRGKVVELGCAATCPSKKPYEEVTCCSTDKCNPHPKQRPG

Sequence of Follistatin-related protein 3 (Homo sapiens) (O95633 whole entry, looked up): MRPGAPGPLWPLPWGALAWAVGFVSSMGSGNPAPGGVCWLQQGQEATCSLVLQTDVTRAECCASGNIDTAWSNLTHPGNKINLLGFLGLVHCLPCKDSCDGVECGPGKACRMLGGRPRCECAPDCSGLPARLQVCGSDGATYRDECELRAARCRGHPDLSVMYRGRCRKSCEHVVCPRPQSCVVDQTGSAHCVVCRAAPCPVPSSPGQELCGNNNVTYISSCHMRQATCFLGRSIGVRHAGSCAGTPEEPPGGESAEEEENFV
Sequence of Fibroblast growth factor 10 (Homo sapiens) (O15520 whole entry, looked up): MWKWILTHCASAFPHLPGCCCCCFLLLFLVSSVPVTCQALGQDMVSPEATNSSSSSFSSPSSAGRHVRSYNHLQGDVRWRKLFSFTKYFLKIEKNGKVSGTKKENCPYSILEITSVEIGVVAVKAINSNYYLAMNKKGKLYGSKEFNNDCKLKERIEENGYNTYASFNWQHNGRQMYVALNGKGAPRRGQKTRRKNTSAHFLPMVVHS
Sequence of Dickkopf-related protein 1 (Homo sapiens) (O94907 whole entry, looked up): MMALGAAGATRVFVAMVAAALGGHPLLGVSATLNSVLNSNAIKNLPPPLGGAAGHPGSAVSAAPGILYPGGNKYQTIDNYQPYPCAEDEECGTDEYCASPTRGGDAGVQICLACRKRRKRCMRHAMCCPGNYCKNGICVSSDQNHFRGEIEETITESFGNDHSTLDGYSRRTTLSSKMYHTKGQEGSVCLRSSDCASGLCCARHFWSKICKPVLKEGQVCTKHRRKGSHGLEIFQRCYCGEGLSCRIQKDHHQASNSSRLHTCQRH
Sequence of Epidermal growth factor receptor (Homo sapiens) (P00533 whole entry, looked up): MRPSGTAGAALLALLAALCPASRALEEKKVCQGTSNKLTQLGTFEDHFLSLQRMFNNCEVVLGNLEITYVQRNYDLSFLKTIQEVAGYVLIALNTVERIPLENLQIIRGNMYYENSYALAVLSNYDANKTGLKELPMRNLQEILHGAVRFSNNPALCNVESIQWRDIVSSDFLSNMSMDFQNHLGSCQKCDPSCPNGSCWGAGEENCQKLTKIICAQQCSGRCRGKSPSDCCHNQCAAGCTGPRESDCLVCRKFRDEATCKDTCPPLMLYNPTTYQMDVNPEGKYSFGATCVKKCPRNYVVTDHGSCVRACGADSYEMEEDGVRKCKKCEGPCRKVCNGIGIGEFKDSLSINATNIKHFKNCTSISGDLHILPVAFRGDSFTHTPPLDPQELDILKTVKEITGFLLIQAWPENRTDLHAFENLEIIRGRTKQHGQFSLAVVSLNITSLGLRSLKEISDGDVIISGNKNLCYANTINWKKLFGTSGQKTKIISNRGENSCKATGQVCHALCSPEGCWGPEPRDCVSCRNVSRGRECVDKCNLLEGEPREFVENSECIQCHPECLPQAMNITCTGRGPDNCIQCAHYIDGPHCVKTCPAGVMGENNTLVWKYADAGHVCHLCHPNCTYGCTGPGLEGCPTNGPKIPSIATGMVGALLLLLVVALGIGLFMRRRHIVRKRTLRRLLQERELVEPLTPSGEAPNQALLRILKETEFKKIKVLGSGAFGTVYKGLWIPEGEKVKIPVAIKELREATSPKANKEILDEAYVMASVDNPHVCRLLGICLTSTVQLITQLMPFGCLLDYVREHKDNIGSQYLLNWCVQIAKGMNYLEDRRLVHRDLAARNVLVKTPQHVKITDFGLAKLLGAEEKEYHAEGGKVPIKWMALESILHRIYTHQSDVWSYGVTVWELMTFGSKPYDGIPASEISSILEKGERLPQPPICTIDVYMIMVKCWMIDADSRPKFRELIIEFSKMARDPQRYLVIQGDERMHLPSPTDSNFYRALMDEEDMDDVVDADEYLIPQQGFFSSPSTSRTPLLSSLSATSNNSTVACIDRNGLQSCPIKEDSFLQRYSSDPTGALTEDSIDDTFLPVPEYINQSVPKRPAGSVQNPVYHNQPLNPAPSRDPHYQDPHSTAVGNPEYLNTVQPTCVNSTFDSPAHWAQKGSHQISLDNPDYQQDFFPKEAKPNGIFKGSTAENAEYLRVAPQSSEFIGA
Sequence of Torsin-1A-interacting protein 1 (Homo sapiens) (Q5JTV8 whole entry, looked up): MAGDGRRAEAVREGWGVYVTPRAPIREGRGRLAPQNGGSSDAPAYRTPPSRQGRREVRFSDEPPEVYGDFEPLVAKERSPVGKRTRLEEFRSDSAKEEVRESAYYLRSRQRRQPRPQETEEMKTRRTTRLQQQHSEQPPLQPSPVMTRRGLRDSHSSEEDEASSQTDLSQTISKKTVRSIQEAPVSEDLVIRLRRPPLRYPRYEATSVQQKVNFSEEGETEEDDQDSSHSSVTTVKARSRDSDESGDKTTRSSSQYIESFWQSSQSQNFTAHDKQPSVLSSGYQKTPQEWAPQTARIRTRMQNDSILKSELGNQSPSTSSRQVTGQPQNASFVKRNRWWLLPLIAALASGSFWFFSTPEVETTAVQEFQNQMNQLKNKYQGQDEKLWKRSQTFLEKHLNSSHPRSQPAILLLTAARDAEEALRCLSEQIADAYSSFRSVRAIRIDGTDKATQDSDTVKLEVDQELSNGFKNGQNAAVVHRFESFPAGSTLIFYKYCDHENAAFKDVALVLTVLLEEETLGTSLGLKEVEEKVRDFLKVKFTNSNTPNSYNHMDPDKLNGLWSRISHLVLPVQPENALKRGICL
Sequence of Left-right determination factor 2 (Homo sapiens) (O00292 whole entry, looked up): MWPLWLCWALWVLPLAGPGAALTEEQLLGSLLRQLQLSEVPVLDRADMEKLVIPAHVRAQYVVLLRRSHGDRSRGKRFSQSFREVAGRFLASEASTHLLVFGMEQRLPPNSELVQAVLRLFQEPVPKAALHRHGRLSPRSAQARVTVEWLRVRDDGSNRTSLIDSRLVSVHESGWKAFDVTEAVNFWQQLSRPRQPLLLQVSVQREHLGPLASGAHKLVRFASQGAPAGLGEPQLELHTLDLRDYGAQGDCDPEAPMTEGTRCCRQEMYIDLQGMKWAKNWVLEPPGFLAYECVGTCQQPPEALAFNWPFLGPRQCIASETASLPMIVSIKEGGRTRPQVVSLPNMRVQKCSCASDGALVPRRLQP

| Structure (SMILES) | composite z-score [1] | composite z-score [2] | composite z-score [3] | z-score [4] | composite z-score [5] | composite z-score [6] | composite z-score [7] | composite z-score [8] | composite z-score [9] | composite z-score [10] | composite z-score [11] | z-score [12] | composite z-score [13] | composite z-score [14] | composite z-score [15] | composite z-score [16] | composite z-score [17] | composite z-score [18] | composite z-score [19] | composite z-score [20] |
| --- | --- | --- | --- | --- | --- | --- | --- | --- | --- | --- | --- | --- | --- | --- | --- | --- | --- | --- | --- | --- |
| C=C[C@H](COC(C)=O)N(Cc1ccc(OC(C)=O)c(OC)c1)S(=O)(=O)c1ccc(Br)cc1 | 0.723 | 0.64 | 0.612 | -1.16 (inactive) | 0.934 | 1.06 | 0.493 | 0.579 | 0.844 | 0.426 | 1.29 | -0.0847 | 0.461 | 1.05 | 0.267 | 0.0479 | -0.291 | -0.407 | 0.788 | 0.998 |
| COC(=O)C[C@H]1O[C@]2(C(=O)N(Cc3ccccc3)c3ccc(NC(C)=O)cc32)[C@@H](C)[C@@H]1[Si](C)(C)c1ccc(OC)cc1 | 0.407 | -0.097 | -0.362 | -0.703 (inactive) | 0.802 | 0.985 | 0.474 | 0.719 | 0.599 | 0.25 | 0.866 | -2.23 | 0.104 | 0.403 | -0.352 | -0.096 | -0.2 | 0.188 | 0.538 | 0.226 |
| COCCOC(=O)N1C(=O)[C@@]2(c3cc(C#CCCO)ccc31)[C@H](C(=O)NC[C@H](O)c1ccccc1)[C@H]1C(=O)O[C@H](c3ccccc3)[C@H](c3ccccc3)N1[C@@H]2c1ccc(O)cc1 | 0.0479 | -0.194 | 0.146 | -0.267 (inactive) | 0.518 | -0.417 | -0.243 | 0.599 | 0.165 | -0.0769 | 0.727 | -0.485 | -0.186 | 0.302 | 0.262 | -0.0519 | -0.416 | -0.0784 | 1.11 | 0.476 |
| CN(C)CCCCNC(=O)[C@H]1C[C@H]2C(=O)N[C@@H](Cc3ccccc3)C(=O)N2[C@H]1c1ccc(O)cc1 | 0.725 | -0.0299 | -0.0646 | -1.03 (inactive) | 1.4 | 1.2 | 0.425 | 1.39 | 1.5 | -0.44 | 1.38 | 0.506 | 1.17 | 0.561 | 0.746 | -0.0866 | -0.0243 | 0.355 | 0.945 | 1.55 |
| CC(C)N1CC=CC23O[C@@H]4C=CCOC(=O)[C@@H]4[C@H]2C(=O)N(CCO)[C@@H]3C1=O (stereo not given in full) | 1.58 | -0.256 | 0.651 | -0.262 (inactive) | -1.61 | -0.897 | -0.859 | -0.447 | -1.61 | -0.223 | 0.723 | -0.0497 | -1.65 | -0.248 | 0.641 | -0.206 | -0.11 | -0.178 | 0.0566 | -1.15 |
| CCOC(=O)[C@H]1C/C=C/C[C@H](C(=O)OCC)C(=O)O[C@H]2[C@@H](OC)O[C@H](CO)[C@@H](OC(=O)Nc3ccc4c(c3)OCO4)[C@@H]2OC1=O | 0.353 | 0.0005 | 0.0193 | -1.14 (inactive) | 0.79 | 0.677 | -0.407 | 0.294 | -0.009 | 0.456 | 0.433 | -3.52 | -0.261 | 0.346 | 0.152 | 0.0608 | 0.28 | 0.122 | 0.591 | 0.167 |
| CCOC(=O)C1=C[C@@H](CC)N(S(=O)(=O)c2ccc(C)cc2)[C@H]1c1ccccc1 | 0.689 | -0.1 | 0.521 | 0.803 (inactive) | 0.769 | 1.01 | 0.586 | 0.59 | 0.43 | 0.538 | 1.36 | -2.23 | 0.0917 | 1.07 | 0.26 | 0.0799 | -0.0709 | 0.925 | 0.905 | 0.54 |
| COC(=O)c1c(CC[C@@H](CO)NC(=O)N[C@@H](Cc2ccccc2)Cn2cc(C3(O)CCCCC3)nn2)oc(C(C)=O)c1C(=O)OC | 0.893 | -0.27 | -0.328 | -2.62 (inactive) | 1.31 | 0.819 | 0.346 | 0.873 | 0.514 | 0.382 | 1.28 | -1.47 | 0.693 | 0.267 | -0.36 | -0.096 | -0.142 | -0.449 | 0.639 | 0.519 |
| CC(=O)NCCCC[C@@H]1NC(=O)[C@H]2C[C@@H](C(=O)NCCCCCC[N+](C)(C)C)[C@@H](c3cccc(OCCO)c3)N2C1=O | 1.44 | -0.104 | -0.207 | -1.6 (inactive) | 1.17 | 0.917 | 0.848 | 1.58 | 1.85 | 0.695 | 1.1 | -0.0914 | 1.02 | 0.0227 | -0.34 | -0.0792 | -0.0709 | 0.019 | 0.595 | 2.04 |
| [N-]=[N+]=NCc1ccccc1[C@@H]1OC(c2ccc(OCCCO)cc2)=N[C@]1(Cc1ccccc1)C(=O)N1CCCCC1 | 1.36 | 0.792 | 0.63 | -0.276 (inactive) | 1.32 | 1.18 | -0.167 | 0.584 | 0.118 | 0.407 | 1.39 | -2.79 | 0.232 | 1.4 | 0.955 | 0.0136 | 0.369 | 0.733 | 1.27 | 1.14 |
| C[C@H]1NC(=O)[C@H](Cc2ccccc2)NC(=O)[C@@]23C(=O)N[C@@H](Cc4ccccc4)C2[C@H](C)[C@@]2(C)O[C@H]2C3/C=C/C/C=C\CNC1=O (stereo not given in full) | 0.444 | -0.245 | -0.471 | 0.587 (inactive) | -0.354 | -1.16 | 0.203 | -0.0523 | 0.461 | 1.45 | -0.794 | 0.136 | 0.133 | -0.638 | -0.859 | -0.146 | -0.324 | -0.429 | -0.214 | -0.407 |
